# Measurements taken from the supplement of paper PMC8728848.
# The full list was thinned out, with the strongest signals kept by preference.
# B1: Surfactant Protein D (Human); Neck + Carbohydrate Recognition Domain (NCRD) (Homo sapiens) (protein)
# chain: MLLFLLSALVLLTQPLGYLEAEMKTYSHRTMPSACTLVMCSSVESGLPGRDRDGREGPRGEKGDPGLPGAAGQAGMPGQAGPVGPKGDNGSVGEPGPKGDTGPSGPPGPPGVPGPAGREGALGKQGNIGPQGKPGPKGEAGPKGEVGAPGMQGSAGARGLAGPKGERGVPGERGVPGNTGAAGSAGAMGPQGSPGARGPPGLKGDKGIPGDKGAKGESGLPDVASLRQQVEALQGQVQHLQAAFSQYKKVELFPNGQSVGEKIFKTAQFVKPFTEAQLLCTQAGGQLASPRSAAENAALQQLVVAKNEAAFLSMTDSKTEGKFTYPTGESLVYSNWAPGEPNDDGGSEDCVEIFTNGKWNDRACGEKALVVCEF
# How the values were obtained:
# Test in all cases: glycan array binding signal (z-score within array); higher = stronger binding
# Conditions in all cases: glycan notation: IUPAC condensed, linker removed; mutation: R349A
# Fuc(a1-2)Gal(b1-4)GlcNAc = target: Fuc(a1-2)Gal(b1-4)GlcNAc
# Method in brief: (§1)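 From the Consortium for Functional Glycomics database, 3228 arrays were curated, keeping only those whose protein sequence was available. Binding is given as a within-array Z-score averaged across arrays sharing a protein sequence and across linkers. Negative Z-scores can be read as non-binding.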
# [1] = target: Fuc(a1-2)Gal(b1-4)GlcNAc(b1-3)Gal(b1-4)GlcNAc
# Method in brief: as §1
# [2] = target: Fuc(a1-2)[GalNAc(b1-3)]Gal
# Method in brief: as §1
# [3] = target: Fuc(a1-3)[Gal(b1-4)]GlcNAc(b1-3)Gal(b1-3)[Fuc(a1-4)]GlcNAc
# Method in brief: as §1
# Gal(b1-3)GalNAc = target: Gal(b1-3)GalNAc
# Method in brief: as §1
# [4] = target: Gal(b1-3)GalNAc(b1-4)[Neu5Ac(a2-3)]Gal(b1-4)Glc
# Method in brief: as §1
# [5] = target: Gal(b1-3)[Fuc(a1-4)]GlcNAc(b1-3)Gal(b1-4)GlcNAc
# Method in brief: as §1
# [6] = target: Gal(b1-4)GlcNAc(b1-3)[GlcNAc(b1-6)]Gal(b1-4)GlcNAc
# Method in brief: as §1
# Gal3S(b1-4)Glc = target: Gal3S(b1-4)Glc
# Method in brief: as §1
# Gal3S6S(b1-4)GlcNAc = target: Gal3S6S(b1-4)GlcNAc
# Method in brief: as §1
# Gal3S6S(b1-4)GlcNAc6S = target: Gal3S6S(b1-4)GlcNAc6S
# Method in brief: as §1
# Gal6S(b1-4)Glc6S = target: Gal6S(b1-4)Glc6S
# Method in brief: as §1
# [7] = target: GlcNAc(b1-2)Man(a1-3)[GlcNAc(b1-2)Man(a1-6)]Man(b1-4)GlcNAc(b1-4)GlcNAc
# Method in brief: as §1
# GlcNAc(b1-3)Gal = target: GlcNAc(b1-3)Gal
# Method in brief: as §1
# [8] = target: GlcNAc(b1-4)GlcNAc(b1-4)GlcNAc
# Method in brief: as §1
# [9] = target: GlcNAc(b1-4)GlcNAc(b1-4)GlcNAc(b1-4)GlcNAc(b1-4)GlcNAc
# Method in brief: as §1
# [10] = target: GlcNAc(b1-4)[GlcNAc(b1-6)]GalNAc
# Method in brief: as §1
# [11] = target: Man(a1-2)Man(a1-2)Man(a1-6)[Man(a1-3)]Man
# Method in brief: as §1
# Man(a1-2)Man(a1-3)Man = target: Man(a1-2)Man(a1-3)Man
# Method in brief: as §1
# [12] = target: Man(a1-2)Man(a1-3)[Man(a1-2)Man(a1-6)]Man(a1-6)[Man(a1-2)Man(a1-2)Man(a1-3)]Man
# Method in brief: as §1
# [13] = target: Man(a1-3)[Man(a1-6)]Man(a1-6)[Man(a1-2)Man(a1-3)]Man(b1-4)GlcNAc(b1-4)GlcNAc
# Method in brief: as §1
# [14] = target: Neu5Ac(a2-3)Gal(b1-4)GlcNAc(b1-2)Man(a1-3)[GlcNAc(b1-2)Man(b1-4)GlcNAc(b1-2)Man(a1-6)]Man(b1-4)GlcNAc(b1-4)GlcNAc
# Method in brief: as §1
# [15] = target: Neu5Ac(a2-3)Gal(b1-4)[Fuc(a1-3)]GlcNAc(b1-3)Gal(b1-4)[Fuc(a1-3)]GlcNAc(b1-3)Gal(b1-4)[Fuc(a1-3)]GlcNAc
# Method in brief: as §1
# Neu5Ac(a2-6)GalNAc = target: Neu5Ac(a2-6)GalNAc
# Method in brief: as §1
# [16] = target: Neu5Ac(a2-8)Neu5Ac(a2-8)Neu5Ac(a2-3)[GalNAc(b1-4)]Gal(b1-4)Glc
# Method in brief: as §1
binder,measurement,setting,value
B1,glycan array binding signal (z-score),Fuc(a1-2)Gal(b1-4)GlcNAc,-0.584
same,glycan array binding signal (z-score),[1],-0.301
same,glycan array binding signal (z-score),[2],-0.782
same,glycan array binding signal (z-score),[3],-0.667
same,glycan array binding signal (z-score),Gal(b1-3)GalNAc,-0.459
same,glycan array binding signal (z-score),[4],0.216
same,glycan array binding signal (z-score),[5],0.257
same,glycan array binding signal (z-score),[6],-0.419
same,glycan array binding signal (z-score),Gal3S(b1-4)Glc,0.892
same,glycan array binding signal (z-score),Gal3S6S(b1-4)GlcNAc,2.25
same,glycan array binding signal (z-score),Gal3S6S(b1-4)GlcNAc6S,3.32
same,glycan array binding signal (z-score),Gal6S(b1-4)Glc6S,3.96
same,glycan array binding signal (z-score),[7],-0.653
same,glycan array binding signal (z-score),GlcNAc(b1-3)Gal,-0.71
same,glycan array binding signal (z-score),[8],3.19
same,glycan array binding signal (z-score),[9],0.258
same,glycan array binding signal (z-score),[10],-0.577
same,glycan array binding signal (z-score),[11],-0.532
same,glycan array binding signal (z-score),Man(a1-2)Man(a1-3)Man,0.578
same,glycan array binding signal (z-score),[12],4.48
same,glycan array binding signal (z-score),[13],7.39
same,glycan array binding signal (z-score),[14],0.008
same,glycan array binding signal (z-score),[15],-0.593
same,glycan array binding signal (z-score),Neu5Ac(a2-6)GalNAc,0.373
same,glycan array binding signal (z-score),[16],-0.579
